Pf Dd2 growth – inhibitors of Plasmodium falciparum Dd2 growth; P. falciparum Dd2 growth, SYBR Green, 72 h; stronger effect = lower value; activity change, % at 10 µM; 94,000 compounds, 2.3% hits; AID 1159554; in the data active = activity change below about -80%; inconclusive = no clear call, values can overlap the other calls
T cruzi growth-1 – T. cruzi proliferation inhibition | inhibition, % at 8.34 µM | 77,000 compounds, 5.9% hits | AID 624255 | T. cruzi beta-gal in NIH3T3, GalScreen luminescence, 90 h;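 active = mean inhibition above about 93%, with at least 55% of replicates each passing it, limit read from the data, passing the limit was not always enough; inconclusive = only one of those two conditions holds; inactive = neither condition holds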
C diff growth – C. difficile growth inhibition | Clostridium difficile clinical isolate growth, OD600, 24 h; stronger effect = lower value | growth activity, negative = inhibition, % at 16 µg/mL (by protocol) | 86,000 compounds, 0.25% hits | AID 1259249;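 active = mean growth activity at or below -80% and every replicate also at or below -80%; inconclusive = mean at or below -80% but some replicate above -80%; inactive = mean growth activity above -80%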
T cruzi growth-2 – Trypanosoma cruzi proliferation inhibition | shares compounds with T cruzi growth-1 | T. cruzi beta-gal in NIH3T3, GalScreen luminescence, 90 h | inhibition, % at 8.35 µM | 5,600 compounds, 72% hits | AID 651739;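 active = mean replicate inhibition above about 95% and at least 55% of replicates individually reaching it, limit read from the data; inconclusive = only one of the two criteria is met; inactive = neither criterion is met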
T cruzi growth-3 – blocks T. cruzi growth in NIH3T3 host cells; shares compounds with T cruzi growth-1; T. cruzi beta-gal in NIH3T3, GalScreen luminescence, 90 h; inhibition, % at 2.09 µM; 5,600 compounds, 21% hits; AID 651740;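 active = mean inhibition above about 95%, with at least 55% of replicates also reaching it, limit read from the data; inconclusive = meets just one of the two conditions; inactive = meets neither condition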
NIH3T3 tox – kills mouse NIH/3T3 fibroblasts | shares compounds with T cruzi growth-1 | NIH/3T3 viability, CellTiter-Glo ATP luminescence, 90 h | cytotoxicity (signal decrease), % at 8.35 µM | 5,600 compounds, 14% hits;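 active = mean signal decrease across replicates above about 35% based on untreated-well scatter, with enough replicates individually passing, limit read from the data; inconclusive = no rule stated though some were filed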
3T3 cytotox 2 – cytotoxicity in mouse NIH/3T3 fibroblasts; shares compounds with T cruzi growth-1; NIH/3T3 viability, CellTiter-Glo ATP luminescence, 90 h; inhibition, % at 24.9 µM; 5,600 compounds, 56% hits; AID 651744;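 active = mean loss of cell viability signal at or above a set limit, and enough replicates individually reaching it; inconclusive = meets only the mean limit or only the replicate share; inactive = meets neither condition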
A number is an active result. This is a sample that favours compounds with a hit; in the whole collection about 6.8% have one here.

Results for O=C(Nc1cccc(F)c1)N1CCCCN2[C@H](C1)[C@H](c1ccc(-c3ccccc3F)cc1)[C@@H]2CO ?
Pf Dd2 growth: inactive; T cruzi growth-1: 110; C diff growth: inactive; T cruzi growth-2: 112; T cruzi growth-3: inactive; NIH3T3 tox: inactive; 3T3 cytotox 2: 33

How did CCC(=O)NC[C@H]1[C@H](c2ccccc2)[C@@H](CO)N1C(=O)C1CC1 do in these assays?
Pf Dd2 growth: inactive; T cruzi growth-1: inactive; C diff growth: inactive

What do the screens show for `N#C[C@H]1[C@@H](c2ccc(C#CC3CCCC3)cc2)[C@H](CO)N1S(=O)(=O)c1ccccc1`?
Pf Dd2 growth: inactive; T cruzi growth-1: inactive; C diff growth: inactive

What do the screens show for `C[C@@H]1CCCCO[C@H](CN(C)S(=O)(=O)c2ccccc2)[C@H](C)CN([C@@H](C)CO)C(=O)c2cc(NC(=O)Nc3ccccc3)ccc2O1`?
Pf Dd2 growth: inactive; T cruzi growth-1: inactive

Results for C[C@@H]1CCCCO[C@@H](CN(C)Cc2ccc(Cl)c(Cl)c2)[C@H](C)CN([C@@H](C)CO)C(=O)c2cc(NC(=O)Nc3ccccc3)ccc2O1 ?
Pf Dd2 growth: inactive; T cruzi growth-1: inactive; C diff growth: inactive

Results for COc1ccc(CN(C)C[C@H]2OCCCC[C@@H](C)Oc3ccc(NC(=O)Nc4ccc(OC)cc4)cc3C(=O)N([C@H](C)CO)C[C@H]2C)cc1 ?
Pf Dd2 growth: inactive; T cruzi growth-1: 109; T cruzi growth-2: 105; T cruzi growth-3: 105; NIH3T3 tox: inactive; 3T3 cytotox 2: 104

How did C[C@H](CO)N1C[C@H](C)[C@@H](CN(C)Cc2cccc(F)c2)Oc2cc(C#Cc3ccccn3)ccc2S1(=O)=O do in these assays?
Pf Dd2 growth: inactive; T cruzi growth-1: 117; C diff growth: inactive; T cruzi growth-2: inactive; T cruzi growth-3: 112; NIH3T3 tox: inactive; 3T3 cytotox 2: inactive

Results for C[C@@H]1CCCCO[C@@H](CN(C)Cc2ccc(C(=O)O)cc2)[C@@H](C)CN([C@@H](C)CO)C(=O)c2cc(NS(=O)(=O)c3ccc(F)cc3)ccc2O1 ?
Pf Dd2 growth: inactive; T cruzi growth-1: inactive; C diff growth: inactive

Results for C[C@H](CO)N1C[C@H](C)[C@@H](CN(C)CC2CCCCC2)Oc2c(NC(=O)c3ccc(-c4nccs4)cc3)cccc2C1=O ?
Pf Dd2 growth: inactive; T cruzi growth-1: inactive; C diff growth: inactive

How did COc1ccc(CN(C)C[C@H]2Oc3ccc(NS(=O)(=O)c4ccc(F)cc4)cc3CC(=O)N([C@@H](C)CO)C[C@@H]2C)cc1 do in these assays?
Pf Dd2 growth: inactive; T cruzi growth-1: inactive; C diff growth: inactive

What do the screens show for `C[C@H](CO)N1C[C@H](C)[C@@H](CN(C)C(=O)Nc2ccccc2)Oc2ncc(C#CC3CCCCC3)cc2C1=O`?
Pf Dd2 growth: inactive; T cruzi growth-1: 103; C diff growth: inactive; T cruzi growth-2: 106; T cruzi growth-3: inactive; NIH3T3 tox: inactive; 3T3 cytotox 2: 30

How did CNC[C@@H]1Oc2ccc(NS(=O)(=O)c3cn(C)cn3)cc2C(=O)N([C@H](C)CO)C[C@H]1C do in these assays?
Pf Dd2 growth: inactive; T cruzi growth-1: inactive; C diff growth: inactive

How did CCCC#Cc1ccc2c(c1)O[C@@H](CN(C)C(=O)Nc1ccc(OC)cc1)[C@@H](C)CN([C@H](C)CO)S2(=O)=O do in these assays?
Pf Dd2 growth: inactive; T cruzi growth-1: 104.5; C diff growth: inactive; T cruzi growth-2: 111.9; T cruzi growth-3: inactive; NIH3T3 tox: inactive; 3T3 cytotox 2: inactive

What do the screens show for `CCC(=O)N(C)C[C@H]1Oc2ncc(-c3ccccc3F)cc2C(=O)N([C@H](C)CO)C[C@@H]1C`?
Pf Dd2 growth: inactive; T cruzi growth-1: inactive; C diff growth: inactive

How did C[C@H]1CN([C@@H](C)CO)C(=O)c2cc(NC(=O)Nc3ccccc3)ccc2O[C@H]1CN(C)S(=O)(=O)c1ccc(Cl)cc1 do in these assays?
Pf Dd2 growth: inactive; T cruzi growth-1: inactive; C diff growth: inactive

What do the screens show for `Cc1ccc(S(=O)(=O)Nc2ccc3c(c2)C(=O)N([C@H](C)CO)C[C@@H](C)[C@H](CN(C)C(=O)Nc2ccc(C(F)(F)F)cc2)OCCCC[C@@H](C)O3)cc1`?
Pf Dd2 growth: inactive; T cruzi growth-1: inactive; C diff growth: inactive

How did C[C@H]1CN([C@@H](C)CO)C(=O)c2cccc(NC(=O)C3CCCCC3)c2O[C@H]1CN(C)S(=O)(=O)c1ccccc1 do in these assays?
Pf Dd2 growth: inactive; T cruzi growth-1: inactive; C diff growth: inactive

Results for COc1ccc(NC(=O)N(C)C[C@H]2Oc3c(cccc3N(C)C)C(=O)N([C@H](C)CO)C[C@@H]2C)cc1 ?
Pf Dd2 growth: inactive; T cruzi growth-1: inactive; C diff growth: inactive

What do the screens show for `COc1cccc(C#Cc2cnc3c(c2)C(=O)N([C@H](C)CO)C[C@@H](C)[C@H](CN(C)C)O3)c1`?
Pf Dd2 growth: inactive; T cruzi growth-1: 102; C diff growth: inactive; T cruzi growth-2: 102; T cruzi growth-3: inactive; NIH3T3 tox: inactive; 3T3 cytotox 2: 105

Results for CCC(=O)Nc1ccc2c(c1)OC[C@H](C)N(CC1CC1)C[C@@H](C)[C@H](OC)CN(C)C2=O ?
Pf Dd2 growth: inactive; C diff growth: inactive

What do the screens show for `N#C[C@@H]1[C@H](c2ccc(C#Cc3cccc(F)c3)cc2)[C@@H](CO)N1C(=O)C1CCC1`?
Pf Dd2 growth: inactive; T cruzi growth-1: 107; C diff growth: inactive; T cruzi growth-2: 103; T cruzi growth-3: 108; NIH3T3 tox: inactive; 3T3 cytotox 2: 80

Results for CCc1cnc(N2[C@@H](C#N)[C@@H](c3ccc(C4=CCCC4)cc3)[C@@H]2CO)s1 ?
Pf Dd2 growth: inactive; T cruzi growth-1: 96.1; C diff growth: inactive; T cruzi growth-2: 104.7; T cruzi growth-3: inactive; NIH3T3 tox: inactive; 3T3 cytotox 2: 42.2

How did Cc1ccc(S(=O)(=O)Nc2cccc3c2O[C@H](CN(C)Cc2ccc(Oc4ccccc4)cc2)[C@@H](C)CN([C@H](C)CO)C3=O)cc1 do in these assays?
Pf Dd2 growth: inactive; T cruzi growth-1: inactive; C diff growth: inactive

Results for C[C@H](CO)N1C[C@H](C)[C@@H](CN(C)C(=O)Nc2cc(F)ccc2F)Oc2cc(-c3cccc(F)c3)ccc2S1(=O)=O ?
Pf Dd2 growth: inactive; T cruzi growth-1: 107; C diff growth: inactive; T cruzi growth-2: 111; T cruzi growth-3: inactive; NIH3T3 tox: inactive; 3T3 cytotox 2: 32

How did Cc1ccc(S(=O)(=O)N2C[C@H](O)COC[C@@H]3O[C@@H](CC(=O)NCc4ccc(Cl)c(Cl)c4)CC[C@H]32)cc1 do in these assays?
Pf Dd2 growth: inactive; T cruzi growth-1: inactive

How did O=C(NCC[C@@H]1CC[C@@H](NC(=O)C2CCCCC2)[C@@H](CO)O1)c1ccc(F)cc1 do in these assays?
Pf Dd2 growth: inactive; T cruzi growth-1: inactive

Results for COc1ccc2c3c(n(C)c2c1)[C@H](CO)N(C(=O)Nc1ccc(F)cc1)CC31CCN(C(=O)c2cccnc2)CC1 ?
Pf Dd2 growth: inactive; C diff growth: inactive

How did C[C@@H]1CN([C@@H](C)CO)S(=O)(=O)c2ccc(C#Cc3ccccn3)cc2O[C@@H]1CN(C)Cc1cccc(F)c1 do in these assays?
Pf Dd2 growth: inactive; T cruzi growth-1: 119; C diff growth: inactive; T cruzi growth-2: 108; T cruzi growth-3: inconclusive; NIH3T3 tox: inactive; 3T3 cytotox 2: inactive

From PubChem
